Test results reported in PubChem BioAssay (NCATS).
Inconclusive results are not listed. Activity calls are given as the source filed them. The call rests on the fitted dose curve; in most records, active means well fitted inhibition curve with a large enough effect; inconclusive means small, poorly fitted or top-dose-only effect; inactive means no such curve, though single readings can be large or run the other way.

Target: Retinaldehyde dehydrogenase 3 (Homo sapiens) (UniProt P47895)
Assay: qHTS for Inhibitors of the Aldehyde Dehydrogenase Family (ALDH1A3) Confirmatory screens (AID 2061311); further: nearly all actives have a fitted effect of over 60% in size
Conditions: ALDH inhibition qHTS; series mostly up to 46 µM; activity change, negative = inhibition: at the top concentration
On the % scale 0 is the no-effect control and ±100 the full control effect; potency means the concentration at half of the fitted maximal effect.

SMILES | activity change, negative = inhibition | Potency
COc1ccc2c(c1)c(CCN(C)C)cn2S(=O)(=O)c1ccccc1 | -16.7% (inactive) | 
Cc1cc(C(=O)CN2CCCC2)c(C)n1-c1ccc(F)cc1 | -0.685% (inactive) | 
CO[C@@H]1[C@H](O)[C@@H](O[C@@H]2C[C@H]3CC[C@@H]4C(CC[C@]5(C)[C@@H](C6=CC(=O)OC6)CC[C@]45O)[C@@]3(C)[C@H](O)C2)O[C@H](C)[C@@H]1O (stereo partly drawn) | -10.8% [at 25.8 µM] (inactive) | 
CCCN1CCc2cccc3c2[C@H]1Cc1ccc(O)c(O)c1-3 |  | 22.5 µM (active)
NC1CCc2cc(O)c(O)cc2C1 (stereo not drawn) |  | 11.3 µM (active)
CCCN(CCC)[C@@H]1CCc2ccc3[nH]c(C#N)cc3c2C1 | -17.3% (inactive) | 
CCN1C[C@]2(COC(=O)c3ccccc3N3C(=O)C[C@H](C)C3=O)CC[C@H](OC)[C@@]34[C@@H]5C[C@H]6[C@H](OC)[C@@H]5[C@](O)(C[C@@H]6OC)[C@](O)([C@@H](OC)[C@H]23)[C@@H]14 | -3.98% (inactive) | 
O=S(=O)(c1ccccc1F)N1CCOc2c(N3CCNCC3)cccc21 | 2.11% (inactive) | 
